# From PubChem BioAssay
# This is a sample that favours compounds with a hit; in the whole collection about 3.6% have one here.
# TRHR ag = activates the human TRH receptor; AID 493084; activation, % at 2 µM; TRHR cells, calcium flux fluo-8, FDSS agonist mode; P34981; 360,000 tested, 0.18% active; note: 0% is about no effect
# Target sequence (P34981 whole entry, looked up): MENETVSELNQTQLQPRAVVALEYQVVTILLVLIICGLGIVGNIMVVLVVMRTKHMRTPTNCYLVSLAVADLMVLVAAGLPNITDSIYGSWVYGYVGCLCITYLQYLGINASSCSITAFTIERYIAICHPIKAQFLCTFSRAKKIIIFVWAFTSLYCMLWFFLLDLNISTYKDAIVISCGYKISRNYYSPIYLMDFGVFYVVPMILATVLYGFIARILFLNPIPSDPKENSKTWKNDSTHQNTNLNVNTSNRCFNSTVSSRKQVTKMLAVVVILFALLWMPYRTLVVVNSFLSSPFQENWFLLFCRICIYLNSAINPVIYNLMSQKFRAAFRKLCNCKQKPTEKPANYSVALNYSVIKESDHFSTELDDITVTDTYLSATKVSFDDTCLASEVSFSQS
#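 Read-out: compound-evoked intracellular calcium rise in TRHR cells, fluo-8 dye, kinetic FDSS fluorescence at 1 s/cycle following a 10-cycle baseline. Cells cultured overnight before dye loading (30 min–1.5 h, RT).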
# D1 antagonist = human D1 dopamine receptor antagonism; activity change, negative = inhibition, % at 10 µM; 360,000 tested, 3.2% active; AID 504652; HEK293 TREx D1 cells, calcium flux, dopamine EC80; active compounds read low; in the data active = activity change below about -30%; note: % is set by controls: 0 for no effect and ±100 for the full control effect
#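 After overnight tetracycline induction at 30 C, force-coupled D1 HEK293 cells took up a no-wash calcium dye at room temperature. Compounds were added and monitored 180 s, and the response to EC80 dopamine was then recorded.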
# D1 potentiator = enhances dopamine response at the human D1 receptor | potentiation, % at 10 µM | HEK293 TREx D1 cells, calcium flux, dopamine EC20 potentiation | 360,000 tested, 0.036% active | P21728; in the data active = potentiation above about 30%; note: 0% is about no effect
# TRHR PAM = allosterically enhances the human TRH receptor. P34981. TRHR cells, fluo-8 calcium fluorescence, EC20 TRH enhancement. enhancement, % at 2 µM. 360,000 tested, 0.66% active; in the data active = enhancement above about 30%; note: 0% is about no effect
#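 TRHR-expressing cells loaded with fluo-8 calcium dye were read kinetically (ex 480/em 530) during compound addition, then stimulated with an EC20 of TRH (10 nM final). Enhancement of the Gq-mediated intracellular calcium response was scored.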
# LDHA inh = blocks human lactate dehydrogenase A. P00338. purified LDHA, NADH/diaphorase-resazurin fluorescence; active compounds read low. 480,000 tested, 0.15% active. AID 1347041. activity change, % (values are at about 110 or 230 µM); in the data active = activity change below about -30%;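 note: plate controls were DMSO wells for no effect and wells without enzyme for full effect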
#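 LDH5 2 nM; NADH 0.06 mM, pyruvate 0.2 mM; 200 mM Tris pH 7.4, EDTA, Tween-20; 5 min RT. Detection: diaphorase 0.133 mg/mL + resazurin 37 µM, fluorescence ex540/em590 at 0 and 20 min; normalized to enzyme-free and DMSO wells.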
# D1 agonist = agonists of human D1 dopamine receptor; P21728; HEK293 T-REx D1 cells, calcium flux, agonist mode; activation, % at 2 µM; 360,000 tested, 1% active; AID 504660; note: 0% is about no effect
#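 Tetracycline-induced HEK293 TREx D1 cells, force-coupled to calcium signalling, were dye-loaded with a no-wash calcium kit. Compound was pin-added after a 10 s baseline. Fluorescence was read kinetically at 1 cycle/s for 180 s, with calcium rises flagged as agonism.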
# An asterisk follows results filed as active; x = no result shown; ! = a repeat was not active. Cut-off read from the data, not from the text of the source, unless noted: active = activation above about 30%; inactive = the rest.
SMILES,TRHR ag,D1 antagonist,D1 potentiator,TRHR PAM,LDHA inh,D1 agonist
CCN(Cc1ccccc1)S(=O)(=O)c1ccc(OC)cc1,-1,-34*,4,1,0,6
CC(=O)Nc1ccc(NC(=O)c2cc(=O)c(OCc3ccccc3F)co2)cc1,x,x,x,x,-6,x
COc1cc(OC)c2c(OC)cccc2n1,0,-82*,-4,-10,1,0
Fc1ccccc1N1CCN(C2CCN(Cc3c[nH]c4ccccc34)CC2)CC1,-1,-7,-7,3,3,46*
COc1ccc2nc(NC(=O)c3cc(=O)c4ccccc4o3)sc2c1,0,8,4,40*,-1,1
CCN(CC)c1nc2ccccc2nc1C(C#N)S(=O)(=O)c1ccc(C)cc1 (stereo not given),x,x,x,x,-4,x
COc1ccc(Nc2ccc(N3C(=O)CCCC3=O)cc2[N+](=O)[O-])cc1OC,0,3,-2,-2,8,1
COc1ccc(S(=O)(=O)N(CC(=O)N2CCCC2)Cc2ccccc2)cc1,0,4,-3,-5,-2,1
Cc1cccc(NC(=S)N2CCN(c3cc(C)ccc3C)CC2)c1,0,-35*,-9,-4,-4,5
CCOC(=O)C1(CCOc2ccccc2)CCN(Cc2cc(OC)c(O)c(OC)c2)CC1,-1,23,0,-6,13,4
O=C(Cn1ncc2c(Cl)cccc21)NCc1cccc(Br)c1,-1,-30*,-5,-4,-4,9
O=C1CC(Cc2ccccc2)C(=O)N1CCc1ccc2c(c1)OCO2 (stereo not given),0,-8,3,12,1,2
CCOC(=O)C1CCN(c2ncnc3c2cnn3-c2ccc(Cl)cc2)CC1,0,-7,-11,-7,1,10
Cc1nc(/C=C/c2ccccc2)[nH]c(=O)c1-c1ccccc1,1,-43*,-4,-2,-6,-1
C=CCNC(=S)NNC(=O)c1ccc(C)cc1,x,x,x,x,-6,x
Cc1ccc(C)c(OCc2cc(C(=O)N(C)Cc3nccs3)no2)c1,0,-24,-9,-2,2,5
Cc1ccccc1CSCC(=O)N/N=C/c1cccs1,0,-41*,-8,-2,0,6
O=C(CSc1nc2ccccc2s1)Nc1c(F)cccc1F,x,x,x,x,3,x
O=C(CN1C(=O)c2cccnc2C1=O)c1ccccc1,0,-31*,-7,7,-5,-1
O=C1c2cccc3c(O)ccc(c23)C(=O)N1c1ccc(Cl)cc1,0,8,19,12,33,470*
COc1ccccc1-c1cc(C(=O)N/N=C/c2sccc2C)c2ccccc2n1,2,-7,-4,2,-3,7
CCN(CC)C(=O)/C(=C\c1ccc2c(c1)OCO2)NC(=O)c1ccc(Br)cc1,0,-30*,-7,7,3,-1
COc1ccccc1S(=O)(=O)Cc1ccc(C(=O)NC2CCCCCC2)o1,0,13,-14,-2,-1,1
Clc1ccc(-c2noc(-c3cc(-c4ccco4)n[nH]3)n2)cc1,x,x,x,x,-2,x
CCOc1ccc(NC(=O)Cn2nc(Cc3ccncc3)c3ccccc3c2=O)cc1,-2,-4,-1,38*,-7,0
SMILES,TRHR ag,D1 antagonist,D1 potentiator,TRHR PAM,LDHA inh,D1 agonist
COc1cccc(N2CCN(c3ncnc4c3[nH]c3ccccc34)CC2C)c1 (stereo not given),0,-14,-3,-5,x,6
N#Cc1ccc2c(c1)OCCO2,x,x,x,x,15,x
CCOCc1c(C(=O)N2CCN(CC(=O)Nc3ccc(F)cc3)CC2)oc2ccccc12,-1,-34*,-7,-20,-2,-1
C=CCNc1nc(C(=O)OCC(=O)c2cc(C)n(C3CC3)c2C)cs1,x,x,x,x,2,x
CSc1ccccc1C(=O)NCCOc1cccc(C)c1,0,-50*,-4,-6,-2,3
CCn1cc(CNC(=O)Nc2ccc(Cl)c(Cl)c2)c(C)n1,x,x,x,x,0,x
COc1ccccc1N1CCN(Cc2cc3c(cc2O)OCO3)CC1,1,-37*,-8,-7,33,3
